In the supplement of paper PMC11634586:

Test system: NCI-H1688
Assay: inhibition of cell viability relative to untreated control (fraction); higher = stronger growth inhibition, active = 0.5 or more
Details: 30 µM; 24 h
Summary of the method: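 Inhibition of cell viability appears as a fraction, based on viability relative to untreated cells. The assay used NCI-H1688 small cell lung cancer cells seeded in 96-well plates at 3 × 10^3 cells/well, treated one day later with a natural compound library (TargetMol) at 30 µM for 24 h at 37°C and 5% CO2. Absorbance at 450 nm with Cell Counting Kit-8 was recorded in triplicate.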

Row | SMILES | inhibition of cell viability
1 | OC[C@H]1O[C@H](OCC2O[C@@H](O)[C@H](O)[C@@H](O)[C@@H]2O)[C@H](O)[C@@H](O)[C@H]1O (some centres not stated) [Melibiose] | -0.13 (inactive)
2 | C[C@H](CCC(=O)O)[C@H]1CC[C@H]2[C@@H]3C[C@H](O)[C@@H]4C[C@H](O)CC[C@]4(C)[C@H]3CC[C@]12C [Hyodeoxycholic acid (HDCA)] | -0.163 (inactive)
3 | CC(=O)O[C@]1(C)CC[C@@]23C[C@H]1C(C)(C)[C@@H]2CC[C@H]3C [Cedryl acetate] | -0.223 (inactive)
4 | OC[C@H]1O[C@H](O)[C@H](O)[C@@H](O)[C@H]1O [Alpha-D-galactose] | 0.0334 (inactive)
5 | CC(C)=CCC[C@](C)(O[C@@H]1O[C@H](CO)[C@@H](O)[C@H](O)[C@H]1O)[C@H]1CC[C@]2(C)[C@@H]1[C@H](O)C[C@@H]1[C@@]3(C)CC[C@H](O)C(C)(C)[C@@H]3[C@@H](O[C@@H]3O[C@H](CO)[C@@H](O)[C@H](O)[C@H]3O[C@@H]3OC[C@@H](O)[C@H](O)[C@H]3O)C[C@]12C [Notoginsenoside R1] | -0.0107 (inactive)
6 | CC(C)=CCC[C@](C)(O[C@@H]1O[C@H](CO[C@@H]2O[C@@H](CO)[C@H](O)[C@H]2O)[C@@H](O)[C@H](O)[C@H]1O)[C@H]1CC[C@]2(C)[C@@H]1[C@H](O)C[C@@H]1[C@@]3(C)CC[C@H](O[C@@H]4O[C@H](CO)[C@@H](O)[C@H](O)[C@H]4O[C@@H]4O[C@H](CO)[C@@H](O)[C@H](O)[C@H]4O)C(C)(C)[C@@H]3CC[C@]12C [Ginsenoside Rc] | -0.0382 (inactive)
7 | COc1ccc2[nH]cc(CCNC(C)=O)c2c1 [Melatonine] | 0.177 (inactive)
